{"source": "PubChem BioAssay (EPA / NIEHS)", "note": "Results filed as inconclusive are left out. Where a structure was tested more than once in an assay, its records may differ in their call. Active and inactive are the calls of the source. How the source made its calls, unless noted: active means hit-call score of the fitted dose curve at least 0.9, where 1 is the maximum; inactive means score below 0.9.", "data": [{"test_system": "not listed separately", "assay": "CCTE_Shafer_MEA_dev_per_network_spike_spike_number_mean: CCTE's Neural Network Formation Assay for Mean Number of Spikes in a Network Spike, Shafer Lab (AID 2284053)", "how_it_was_run": "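Primary rat cortical neurons on 48-well, 16-electrode MEA plates were exposed from plating to DIV 12, with dosing renewed on DIV 5 and 9. Spikes per network spike (0.05 s peak window) were recorded on DIV 5, 7, 9 and 12 and collapsed as trapezoidal AUC versus DMSO.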", "values": [{"smiles": "O=S(=O)(O)CCC(F)(F)C(F)(F)C(F)(F)C(F)(F)C(F)(F)C(F)(F)C(F)(F)C(F)(F)F", "outcome": "inactive"}, {"smiles": "OCC(F)(F)C(F)(F)C(F)(F)C(F)(F)C(F)(F)C(F)(F)CO", "outcome": "inactive"}, {"smiles": "OCCCCC(F)(F)C(F)(F)C(F)(F)C(F)(F)F", "outcome": "inactive"}, {"smiles": "OC(O)C(F)(F)C(F)(F)F", "outcome": "inactive"}, {"smiles": "O=C(O)C(F)(F)C(F)(F)C(F)(F)OC(F)(F)F", "outcome": "inactive"}, {"smiles": "C=CC(=O)OCC(F)(F)C(F)(F)C(F)(F)COC(=O)C=C", "AC50": "4.72 µM (active)"}, {"smiles": "FC(F)(F)C(F)(F)C(F)(F)C(F)(F)C(F)(F)C(F)(F)C(F)(F)CCI", "outcome": "inactive"}, {"smiles": "OCC(O)CC(F)(F)C(F)(F)C(F)(F)C(F)(F)F", "note": "(stereo unspecified)", "outcome": "inactive"}, {"smiles": "NC(=O)C(F)(F)C(F)(F)C(F)(F)F", "outcome": "inactive"}, {"smiles": "CNS(=O)(=O)C(F)(F)C(F)(F)C(F)(F)C(F)(F)C(F)(F)C(F)(F)C(F)(F)C(F)(F)F", "outcome": "inactive"}, {"smiles": "NC(O)(C(F)(F)F)C(F)(F)F", "outcome": "inactive"}, {"smiles": "NC(=O)C(F)(F)C(F)(F)C(F)(F)C(F)(F)C(N)=O", "outcome": "inactive"}, {"smiles": "OCC(F)(F)C(F)(F)C(F)(F)C(F)(F)C(F)(F)C(F)(F)C(F)(F)C(F)(F)CO", "outcome": "inactive"}, {"smiles": "NC(=O)C(F)(F)C(F)(F)C(F)(F)C(F)F", "outcome": "inactive"}, {"smiles": "C=CC(=O)OCCC(F)(F)C(F)(F)C(F)(F)C(F)(F)F", "AC50": "15 µM (active)"}, {"smiles": "CCN(CCO)S(=O)(=O)C(F)(F)C(F)(F)C(F)(F)C(F)(F)C(F)(F)C(F)(F)C(F)(F)C(F)(F)F", "outcome": "inactive"}, {"smiles": "OCC(F)(F)C(F)(F)C(F)(F)CO", "outcome": "inactive"}, {"smiles": "CO[Si](C)(CCC(F)(F)C(F)(F)C(F)(F)C(F)(F)C(F)(F)C(F)(F)F)OC", "outcome": "inactive"}, {"smiles": "O=S(=O)(O)CCC(F)(F)C(F)(F)C(F)(F)C(F)(F)F", "outcome": "inactive"}]}, {"test_system": "not listed separately", "assay": "CCTE_Shafer_MEA_dev_per_network_spike_spike_percent: CCTE's Neural Network Formation Assay for Percent of Spikes in a Network Spike, Shafer Lab (AID 2284054)", "how_it_was_run": "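Read-out: percent of spikes falling in a 0.05 s window at network-spike peak, from spontaneous MEA recordings on days 5, 7, 9 and 12; trapezoidal AUC; loss of signal versus DMSO. Rat cortical cultures, compound present throughout.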", "values": [{"smiles": "O=S(=O)(O)CCC(F)(F)C(F)(F)C(F)(F)C(F)(F)C(F)(F)C(F)(F)C(F)(F)C(F)(F)F", "outcome": "inactive"}, {"smiles": "OCC(F)(F)C(F)(F)C(F)(F)C(F)(F)C(F)(F)C(F)(F)CO", "outcome": "inactive"}, {"smiles": "OCCCCC(F)(F)C(F)(F)C(F)(F)C(F)(F)F", "outcome": "inactive"}, {"smiles": "OC(O)C(F)(F)C(F)(F)F", "outcome": "inactive"}, {"smiles": "O=C(O)C(F)(F)C(F)(F)C(F)(F)OC(F)(F)F", "outcome": "inactive"}, {"smiles": "C=CC(=O)OCC(F)(F)C(F)(F)C(F)(F)COC(=O)C=C", "AC50": "4.56 µM (active)"}, {"smiles": "FC(F)(F)C(F)(F)C(F)(F)C(F)(F)C(F)(F)C(F)(F)C(F)(F)CCI", "outcome": "inactive"}, {"smiles": "OCC(O)CC(F)(F)C(F)(F)C(F)(F)C(F)(F)F", "note": "(stereo unspecified)", "outcome": "inactive"}, {"smiles": "NC(=O)C(F)(F)C(F)(F)C(F)(F)F", "outcome": "inactive"}, {"smiles": "CNS(=O)(=O)C(F)(F)C(F)(F)C(F)(F)C(F)(F)C(F)(F)C(F)(F)C(F)(F)C(F)(F)F", "outcome": "inactive"}, {"smiles": "NC(O)(C(F)(F)F)C(F)(F)F", "outcome": "inactive"}, {"smiles": "NC(=O)C(F)(F)C(F)(F)C(F)(F)C(F)(F)C(N)=O", "outcome": "inactive"}, {"smiles": "OCC(F)(F)C(F)(F)C(F)(F)C(F)(F)C(F)(F)C(F)(F)C(F)(F)C(F)(F)CO", "outcome": "inactive"}, {"smiles": "NC(=O)C(F)(F)C(F)(F)C(F)(F)C(F)F", "outcome": "inactive"}, {"smiles": "C=CC(=O)OCCC(F)(F)C(F)(F)C(F)(F)C(F)(F)F", "AC50": "8.58 µM (active)"}, {"smiles": "CCN(CCO)S(=O)(=O)C(F)(F)C(F)(F)C(F)(F)C(F)(F)C(F)(F)C(F)(F)C(F)(F)C(F)(F)F", "outcome": "inactive"}, {"smiles": "OCC(F)(F)C(F)(F)C(F)(F)CO", "outcome": "inactive"}, {"smiles": "CO[Si](C)(CCC(F)(F)C(F)(F)C(F)(F)C(F)(F)C(F)(F)C(F)(F)F)OC", "outcome": "inactive"}, {"smiles": "O=S(=O)(O)CCC(F)(F)C(F)(F)C(F)(F)C(F)(F)F", "outcome": "inactive"}]}, {"test_system": "DIO3 (gene 1735)", "assay": "CCTE_GLTED_hDIO3: CCTE's human Deiodinase 3 (DIO3) Inhibition Assay, Great Lakes Toxicology and Ecology Division (GLTED) Lab (AID 2284055; active means hit-call score of the fitted dose curve at least 0.9, where 1 is the maximum;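 further: potency is for inhibition seen as loss of released iodide signal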)", "how_it_was_run": "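Human type 3 deiodinase, expressed via adenovirus system, was exposed to test chemicals for 3 hours in a cell-free format. Released iodide was then determined spectrophotometrically by Sandell-Kolthoff; plates ran in triplicate.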", "values": [{"smiles": "CCCCCCCCCCCCC[N+](C)(C)Cc1ccccc1", "AC50": "17 µM (active)"}, {"smiles": "CCCCCCCCCCCCCC[P+](CCCC)(CCCC)CCCC", "AC50": "3.56 µM (active)"}, {"smiles": "C=CC(=O)OCC(F)(F)C(F)(F)C(F)(F)COC(=O)C=C", "AC50": "45.1 µM (active)"}, {"smiles": "CCCCCCCCn1sc(Cl)c(Cl)c1=O", "AC50": "7.82 µM (active)"}, {"smiles": "CCN=C1C=CC(=C(c2ccc(N(CC)CC)cc2)c2ccc(N(CC)CC)cc2)c2ccccc21", "AC50": "8.42 µM (active)"}, {"smiles": "CCCCCCCC/C=C\\CCCCCCCC(=O)OCC(O)CO", "note": "(stereo unspecified)", "AC50": "21.3 µM (active)"}, {"smiles": "C=CC(=O)OCCC(F)(F)C(F)(F)C(F)(F)C(F)(F)F", "AC50": "51.8 µM (active)"}, {"smiles": "C=C(C)C(=O)OCC(F)(F)C(F)(F)C(F)(F)C(F)F", "AC50": "14.2 µM (active)"}, {"smiles": "CCN=c1cc2oc3cc(NCC)c(C)cc3c(-c3ccccc3C(=O)OCC)c-2cc1C", "AC50": "157 µM (active)"}, {"smiles": "CCCCCCCC/C=C\\CCCCCCCC(=O)N(C)CC(=O)O", "AC50": "22 µM (active)"}]}, {"test_system": "not listed separately", "assay": "CCTE_Shafer_MEA_dev_LDH: CCTE's Lactate Dehydrogenase Assay for Cytotoxicity in the Neural Network Formation Assay, Shafer Lab (AID 2284068; active means hit-call score of the fitted dose curve at least 0.9, where 1 is the maximum;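 further: exposure for twelve days from plating with re-dosing on DIV 5 and 9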)", "how_it_was_run": "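Primary rat cortical neurons were plated on PEI/laminin MEA plates and exposed from day 0 for twelve days, with compound renewed at DIV 5 and 9. Cytotoxicity was determined by spectrophotometric LDH assay relative to DMSO.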", "values": [{"smiles": "OCC(F)(F)C(F)(F)C(F)(F)C(F)(F)C(F)(F)C(F)(F)CO", "outcome": "inactive"}, {"smiles": "OCCCCC(F)(F)C(F)(F)C(F)(F)C(F)(F)F", "outcome": "inactive"}, {"smiles": "OC(O)C(F)(F)C(F)(F)F", "outcome": "inactive"}, {"smiles": "O=C(O)C(F)(F)C(F)(F)C(F)(F)OC(F)(F)F", "outcome": "inactive"}, {"smiles": "C=CC(=O)OCC(F)(F)C(F)(F)C(F)(F)COC(=O)C=C", "AC50": "5.84 µM (active)"}, {"smiles": "FC(F)(F)C(F)(F)C(F)(F)C(F)(F)C(F)(F)C(F)(F)C(F)(F)CCI", "outcome": "inactive"}, {"smiles": "NC(=O)C(F)(F)C(F)(F)C(F)(F)F", "outcome": "inactive"}, {"smiles": "CNS(=O)(=O)C(F)(F)C(F)(F)C(F)(F)C(F)(F)C(F)(F)C(F)(F)C(F)(F)C(F)(F)F", "outcome": "inactive"}, {"smiles": "NC(O)(C(F)(F)F)C(F)(F)F", "outcome": "inactive"}, {"smiles": "NC(=O)C(F)(F)C(F)(F)C(F)(F)C(F)(F)C(N)=O", "outcome": "inactive"}, {"smiles": "OCC(F)(F)C(F)(F)C(F)(F)C(F)(F)C(F)(F)C(F)(F)C(F)(F)C(F)(F)CO", "AC50": "23.3 µM (active)"}, {"smiles": "NC(=O)C(F)(F)C(F)(F)C(F)(F)C(F)F", "outcome": "inactive"}, {"smiles": "C=CC(=O)OCCC(F)(F)C(F)(F)C(F)(F)C(F)(F)F", "AC50": "15 µM (active)"}, {"smiles": "CCN(CCO)S(=O)(=O)C(F)(F)C(F)(F)C(F)(F)C(F)(F)C(F)(F)C(F)(F)C(F)(F)C(F)(F)F", "AC50": "10.1 µM (active)", "outcome": "inactive"}, {"smiles": "OCC(F)(F)C(F)(F)C(F)(F)CO", "outcome": "inactive"}, {"smiles": "CO[Si](C)(CCC(F)(F)C(F)(F)C(F)(F)C(F)(F)C(F)(F)C(F)(F)F)OC", "outcome": "inactive"}, {"smiles": "O=S(=O)(O)CCC(F)(F)C(F)(F)C(F)(F)C(F)(F)F", "outcome": "inactive"}]}]}
